# Where two headings read alike, the source gives them in different places.
# How the values were obtained:
# Set-up in all cases: species or system human, MV4-11 + K-562 + COLO205 + SK-N-BE2 + OVCAR-8
# [1] = test system: CDC7; settings: read-out: apparent Kd; compound concentrations: 100 nM and 1000 nM (sheet 'Samples'), CATDS: 8.1877579079801296E-2; n = 1
# [2] = test system: CLK1; settings: read-out: apparent Kd, n = 1
# [3] = test system: CLK4; settings: read-out: apparent Kd, n = 1
# [4] = test system: CSNK1A1; settings: read-out: apparent Kd; compound concentrations: 100 nM and 1000 nM (sheet 'Samples'), CATDS: 0.113796385521925; n = 1
# [5] = test system: CSNK1D; settings: read-out: apparent Kd; compound concentrations: 100 nM and 1000 nM (sheet 'Samples'), CATDS: 0.110842785331434; n = 1
# [6] = test system: CSNK1E; settings: read-out: apparent Kd; compound concentrations: 100 nM and 1000 nM (sheet 'Samples'), CATDS: 9.8087772288550895E-2; n = 1
# [7] = test system: ILK; settings: read-out: apparent Kd; compound concentrations: 100 nM and 1000 nM (sheet 'Samples'), CATDS: 8.2547383277030401E-2; n = 1
# [8] = test system: NQO1; settings: read-out: apparent Kd; compound concentrations: 100 nM and 1000 nM (sheet 'Samples'), CATDS: 9.0275127229000399E-2; n = 1
# [9] = test system: RIOK2; settings: read-out: apparent Kd; compound concentrations: 100 nM and 1000 nM (sheet 'Samples'), CATDS: 9.8590158992526697E-2; n = 1
# [10] = test system: TP53RK; settings: read-out: apparent Kd; compound concentrations: 100 nM and 1000 nM (sheet 'Samples'), CATDS: 7.7480450425825395E-2; n = 1
# [11] = test system: CDK16; settings: read-out: apparent Kd, n = 1
# [12] = test system: T1, DJA1; settings: read-out: apparent Kd; compound concentrations: 100 nM and 1000 nM (sheet 'Samples'), CATDS: 0.17087221308304101; n = 1
# T1 construct: gene DNAJA1
# [13] = test system: GSK3A; settings: read-out: apparent Kd, compound concentrations: 100 nM and 1000 nM (sheet 'Samples'), n = 1
# [14] = test system: GSK3B; settings: read-out: apparent Kd, n = 1
# [15] = test system: NQO2; settings: read-out: apparent Kd; compound concentrations: 100 nM and 1000 nM (sheet 'Samples'), CATDS: 0.16613061012500299; n = 1
# [16] = test system: PDXK; settings: read-out: apparent Kd; compound concentrations: 100 nM and 1000 nM (sheet 'Samples'), CATDS: 0.14245217988019501; n = 1
# [17] = test system: CDK17; settings: read-out: apparent Kd; compound concentrations:100 nM and 1000 nM (sheet 'Samples'); n = 1
# [18] = test system: CDKL5; settings: read-out: apparent Kd; compound concentrations:100 nM and 1000 nM (sheet 'Samples'); n = 1
# [19] = test system: DYRK1A; settings: read-out: apparent Kd; compound concentrations:100 nM and 1000 nM (sheet 'Samples'); n = 1
# [20] = test system: CDK10; settings: read-out: apparent Kd; compound concentrations: 100 nM and 1000 nM (sheet 'Samples'), CATDS: 0.11960358808183499; n = 1
# [21] = test system: HSPE1; settings: read-out: apparent Kd; compound concentrations: 100 nM and 1000 nM (sheet 'Samples'), CATDS: 0.54374623342004202; n = 1
# [22] = test system: ICK; settings: read-out: apparent Kd; compound concentrations: 100 nM and 1000 nM (sheet 'Samples'), CATDS: 0.128713258557627; n = 1
# [23] = test system: PKM; settings: read-out: apparent Kd; compound concentrations: 100 nM and 1000 nM (sheet 'Samples'), CATDS: 0.11750793600078301; n = 1
# [24] = test system: CDC42; settings: read-out: apparent Kd; compound concentrations: 100 nM and 1000 nM (sheet 'Samples'), CATDS: 0.115085372614253; n = 1
# [25] = test system: EGFR; settings: read-out: apparent Kd; compound concentrations: 100 nM and 1000 nM (sheet 'Samples'), CATDS: 0.71685181489177596; n = 1
# [26] = test system: ERBB3; settings: read-out: apparent Kd; compound concentrations: 100 nM and 1000 nM (sheet 'Samples'), CATDS: 0.132982955491593; n = 1
# [27] = test system: NNT; settings: read-out: apparent Kd; compound concentrations: 100 nM and 1000 nM (sheet 'Samples'), CATDS: 0.11921325436386; n = 1
# [28] = test system: RAB5C; settings: read-out: apparent Kd; compound concentrations: 100 nM and 1000 nM (sheet 'Samples'), CATDS: 0.157008240219803; n = 1
# [29] = test system: RIPK2; settings: read-out: apparent Kd; compound concentrations: 100 nM and 1000 nM (sheet 'Samples'), CATDS: 0.27482887705752401; n = 1
# [30] = compound concentrations:100 nM and 1000 nM (sheet 'Samples')
smiles,measurement,setting,value
CCc1c(C)nc2sc3c(N)ncnc3c2c1C [RO4493944-000],potency estimated from few doses,[1],1870 nM
same,potency estimated from few doses,"[2]; compound concentrations: 100 nM and 1000 nM (sheet 'Samples'), CATDS: 0.173131615518303",453 nM
same,potency estimated from few doses,"[3]; compound concentrations: 100 nM and 1000 nM (sheet 'Samples'), CATDS: 0.128777290310437",724 nM
same,potency estimated from few doses,[4],903 nM
same,potency estimated from few doses,[5],949 nM
same,potency estimated from few doses,[6],1220 nM
same,potency estimated from few doses,[7],1830 nM
same,potency estimated from few doses,[8],1460 nM
same,potency estimated from few doses,[9],1200 nM
same,potency estimated from few doses,[10],2190 nM
Cn1cc(C2=C(c3cccc(Br)c3)C(=O)NC2=O)c2ccccc21 [RO0317625-000],potency estimated from few doses,"[11]; compound concentrations: 100 nM and 1000 nM (sheet 'Samples'), CATDS: 0.11881037811930099",2310 nM
same,potency estimated from few doses,[12],881 nM
same,potency estimated from few doses,[13]; CATDS: 0.21400406250920001,574 nM
same,potency estimated from few doses,"[14]; compound concentrations: 100 nM and 1000 nM (sheet 'Samples'), CATDS: 0.248828524546996",447 nM
same,potency estimated from few doses,[15],935 nM
same,potency estimated from few doses,[16],1340 nM
CCN1CCC(CC(=O)Nc2n[nH]c3nnc(-c4cccc(F)c4F)cc23)CC1.O=C(O)[C@H](O)[C@@H](O)C(=O)O [SB-698596-AC],potency estimated from few doses,[11]; [30],53.3 nM
same,potency estimated from few doses,[17],995 nM
same,potency estimated from few doses,[18],46.9 nM
same,potency estimated from few doses,[2]; [30],693 nM
same,potency estimated from few doses,[3]; [30],1420 nM
same,potency estimated from few doses,[19],1520 nM
same,potency estimated from few doses,[13]; CATDS: 0.61035791771228698,0.905 nM
same,potency estimated from few doses,[14]; [30],2.33 nM
Cn1cc(C2=C(c3cccnc3)C(=O)NC2=O)c2ccccc21 [RO0317886-000],potency estimated from few doses,[20],1080 nM
same,potency estimated from few doses,[13]; CATDS: 0.212149107920546,213 nM
same,potency estimated from few doses,"[14]; compound concentrations: 100 nM and 1000 nM (sheet 'Samples'), CATDS: 0.208029225896153",222 nM
same,potency estimated from few doses,[21],39.3 nM
same,potency estimated from few doses,[22],825 nM
same,potency estimated from few doses,[23],1160 nM
CN(C)c1cc2c(Nc3ccc4nc(Cc5ccccc5)[nH]c4c3)ncnc2cn1 [GW301888X],potency estimated from few doses,[24],1800 nM
same,potency estimated from few doses,[25],19.1 nM
same,potency estimated from few doses,[26],1030 nM
same,potency estimated from few doses,[27],1550 nM
same,potency estimated from few doses,[28],599 nM
same,potency estimated from few doses,[29],133 nM

# From publication PMC11062922 (Nature Chemical Biology, 2023)
